# According to PubChem BioAssay:
# Calls of active or inactive are those of the source. Rule as the data show it, unless noted: active = inhibition above about 80%; inactive = the rest.
# How the values were obtained:
# [1] = growth inhibition of RCMB18 medulloblastoma cells, cell-based, cisplatin and BGB IC40 combos (AID 1671462); conditions: stronger effect = higher value;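 also: cells exposed to compound for four days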
# [2] = growth inhibition of CRL1545 osteosarcoma cells, cell-based, cisplatin and BGB IC20 combos (AID 1671464); conditions: stronger effect = higher value;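 also: cells exposed to compound for 96 hours before readout; 0% = vehicle DMSO and 100% = high DMSO killing control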
# [3] = LFS_MB_P medulloblastoma growth inhibition, cell-based, chromothripsis tumors, cisplatin or BGB combos (AID 1671449); conditions: LFS_MB_P medulloblastoma cells;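 also: cells exposed for 96 hours; 0% = vehicle DMSO and 100% = killing by high DMSO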
# [4] = HDN33 neuroblastoma growth inhibition, cell-based, chromothripsis tumors, cisplatin or BGB combos (AID 1671450); conditions: HDN33 neuroblastoma cells, stronger effect = higher value;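 also: cells exposed to compound for four days; 0% = vehicle DMSO and 100% = cell killing by high DMSO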
# [5] = ICB984 medulloblastoma cell growth inhibition, synergistic combos for chromothripsis tumors, cisplatin or BGB combos (AID 1671451; call rule not given here;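 also: cells exposed for 96 hours before readout; 0% = vehicle DMSO and 100% = killing by high DMSO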); conditions: ICB984 medulloblastoma cells, drug combinations, stronger effect = higher value
# [6] = LFS_MB_1R medulloblastoma cell growth inhibition, synergistic combos for chromothripsis tumors, cisplatin or BGB combos (AID 1671452); conditions: LFS_MB_1R medulloblastoma cells, stronger effect = higher value;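 also: cells exposed for 96 hours before readout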
# [7] = HTB85 osteosarcoma cell growth inhibition, synergistic combos for chromothripsis tumors, BGB or cisplatin IC20 combos (AID 1671453); conditions: HTB85 osteosarcoma cells, drug combinations, stronger effect = higher value;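 also: cells exposed for 96 hours before readout; 0% = vehicle DMSO and 100% = high DMSO killing control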
# [8] = CRL2098 osteosarcoma cell growth inhibition, synergistic combos for chromothripsis tumors, BGB or cisplatin IC20 combos (AID 1671454); conditions: CRL2098 osteosarcoma cells, drug combinations, stronger effect = higher value;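 also: cells exposed for 96 h before readout; 0% = vehicle DMSO and 100% = killing by high DMSO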
# [9] = HD-MB03 medulloblastoma cell growth inhibition, synergistic combos for chromothripsis tumors, BGB or cisplatin IC20 combos (AID 1671455; in the data active = inhibition above about 83%;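 also: 0% = vehicle DMSO and 100% = high DMSO as cytotoxic control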); conditions: HD-MB03 medulloblastoma cells, stronger effect = higher value
# [10] = UWB1.289 ovarian carcinoma cell growth inhibition, synergistic combos for chromothripsis tumors, BGB or cisplatin combos (AID 1671456); conditions: UWB1.289 ovarian carcinoma cells, stronger effect = higher value;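 also: cells exposed to compound for four days; 0% = vehicle DMSO and 100% = killing by high DMSO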
# [11] = LFS_MB_2R medulloblastoma cell growth inhibition, synergistic combos for chromothripsis tumors, cisplatin combos (AID 1671457); conditions: LFS_MB_2R medulloblastoma cells, stronger effect = higher value;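 also: cells exposed to compound for four days before readout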
# [12] = MDA-MB-436 breast carcinoma cell growth inhibition, synergistic combos for chromothripsis tumors, BGB or cisplatin combos (AID 1671458; call rule not given here;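 also: cells exposed for 96 hours; 0% = vehicle DMSO and 100% = killing by high DMSO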); conditions: MDA-MB-436 breast carcinoma growth inhibition, drug combinations, stronger effect = higher value
# [13] = UWB1.289_BRCA1 ovarian cancer growth, cell-based, BGB or cisplatin combinations (AID 1671459); conditions: UWB1.289 BRCA1 ovarian carcinoma, drug combinations, stronger effect = higher value
# [14] = human astrocyte viability loss, single and combined drugs, cytotoxicity control for chromothriptic childhood tumor combination screen, cell-based, BGB or cisplatin IC20 combos (AID 1671460); conditions: Human astrocytes, drug combinations, stronger effect = higher value;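 also: cells exposed to compounds for 96 hours before viability readout; 0% = vehicle and 100% = killing control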
# [15] = growth inhibition of BT084 medulloblastoma cells, cell-based, ICGC_MB145, cisplatin and BGB IC40 combos (AID 1671461); conditions: drug combinations, stronger effect = higher value;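 also: cells exposed to drugs for 96 hours; 0% = vehicle DMSO and 100% = high DMSO full killing control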
# [16] = measured here: BGB IC40 combination, at 0.05 µM
# [17] = measured here: combination with cisplatin, at 0.5 µM
# [18] = measured here: with BGB IC20 combination, at 0.5 µM
# [19] = measured here: with cisplatin IC20 combination, at 0.5 µM
# [20] = measured here: combination with BGB IC40, at 0.05 µM
# [21] = measured here: combination with cisplatin, at 5 µM
smiles,measurement,setting,value
NC(=O)c1cccc2[nH]c(-c3ccc(C4CCCN4)cc3F)nc12 (stereo unspecified),inhibition,[1]; [16],-5.7%
same,inhibition,[1]; [17],-29.9%
same,inhibition,"[1]; single agent, at 5 µM",39.2%
same,inhibition,[2]; at 0.5 µM,-0.89% (inactive)
same,inhibition,[2]; [18],-14.3%
same,inhibition,[2]; [19],5.82%
same,inhibition,"[2]; single agent, at 0.05 µM",27.4%
same,inhibition,"[2]; single agent, at 5 µM",63.4%
Cn1cc(-c2cnn3c(N)c(Br)c([C@H]4CCCNC4)nc23)cn1,inhibition,"[3]; at 0.5 µM, stronger effect = higher value",20.2% (inactive)
same,inhibition,"[3]; measured here: combination with BGB IC20, at 0.005 µM",-7.68%
same,inhibition,"[3]; measured here: combination with BGB IC40, at 0.005 µM",93.8%
same,inhibition,[3]; [20],11.8%
same,inhibition,"[3]; measured here: combination with cisplatin, at 0.5 µM, stronger effect = higher value",10.2%
same,inhibition,"[3]; measured here: combination with cisplatin, at 5 µM, stronger effect = higher value",-24.2%
same,inhibition,"[4]; BGB combo, at 5 µM",73.2%
same,inhibition,[4]; at 0.5 µM,22.3% (inactive)
same,inhibition,"[4]; cisplatin combo, at 5 µM",83.7%
same,inhibition,[4]; [18],9.52%
same,inhibition,[4]; [19],28.6%
same,inhibition,"[4]; single agent, at 5 µM",88.5%
same,inhibition,"[5]; BGB IC20 combo, at 0.005 µM",-13.9%
same,inhibition,"[5]; BGB IC40 combo, at 0.005 µM",-26.3%
same,inhibition,"[5]; BGB IC40 combo, at 0.05 µM",-14.6%
same,inhibition,[5]; at 0.5 µM,-16.3% (inactive)
same,inhibition,"[5]; cisplatin combo, at 0.05 µM",-20.5%
same,inhibition,"[5]; cisplatin combo, at 0.5 µM",-27.1%
same,inhibition,"[5]; cisplatin combo, at 5 µM",-5.82%
same,inhibition,"[5]; measured here: 5 uM single agent, at 5 µM",-16.1%
same,inhibition,[6]; at 0.5 µM,2.92% (inactive)
same,inhibition,[6]; [20],-16.9%
same,inhibition,[6]; [17],5.45%
same,inhibition,[6]; [21],-19.5%
same,inhibition,[7]; at 0.5 µM,-14.3% (inactive)
same,inhibition,"[7]; measured here: with BGB IC20, at 0.5 µM",4.42%
same,inhibition,"[7]; measured here: with BGB IC20, at 5 µM",66.4%
same,inhibition,"[7]; measured here: with cisplatin IC20, at 0.5 µM",-18.4%
same,inhibition,"[7]; measured here: with cisplatin IC20, at 5 µM",80.6%
same,inhibition,"[7]; single agent, at 5 µM",52.9%
same,inhibition,[8]; at 0.5 µM,-2.8% (inactive)
same,inhibition,"[8]; measured here: combination with BGB at IC20, at 0.5 µM",-24%
same,inhibition,"[8]; measured here: combination with cisplatin at IC20, at 0.5 µM",-3.06%
same,inhibition,[9]; at 0.5 µM,6.2% (inactive)
same,inhibition,"[9]; measured here: combo with BGB at IC20, at 0.5 µM",2.25%
same,inhibition,"[9]; measured here: combo with cisplatin at IC20, at 0.5 µM",17.7%
same,inhibition,[10]; at 0.5 µM,28.5% (inactive)
same,inhibition,"[10]; measured here: inhibition with BGB combination, at 0.05 µM",-6.38%
same,inhibition,"[10]; measured here: inhibition with cisplatin combination, at 0.05 µM",-4.25%
same,inhibition,[11]; at 0.5 µM,-5.31% (inactive)
same,inhibition,[11]; [17],-14.4%
same,inhibition,[11]; [21],-6.17%
same,inhibition,[12]; at 0.5 µM,29.3% (inactive)
same,inhibition,"[12]; measured here: BGB combination, at 0.5 µM",21.8%
same,inhibition,"[12]; measured here: BGB combination, at 5 µM",53.4%
same,inhibition,"[12]; measured here: cisplatin combination, at 0.5 µM",36.8%
same,inhibition,"[12]; measured here: cisplatin combination, at 5 µM",73.3%
same,inhibition,"[13]; BGB combination, concentration series, at 5 µM",103%
same,inhibition,[13]; at 0.5 µM,7.13% (inactive)
same,inhibition,"[13]; cisplatin combination, concentration series, at 5 µM",119%
same,inhibition,[14]; at 0.5 µM,-19% (inactive)
same,inhibition,"[14]; measured here: combo with BGB IC20, at 0.5 µM",-17.5%
same,inhibition,"[14]; measured here: combo with cisplatin IC20, at 0.5 µM",-30.9%
same,inhibition,[15]; at 0.5 µM,11% (inactive)
same,inhibition,"[15]; cisplatin combination, at 0.5 µM",16.1%
same,inhibition,"[15]; cisplatin combination, at 5 µM",-105%
same,inhibition,"[15]; measured here: BGB IC40 combination 0.05 uM, at 0.05 µM",5.34%
same,inhibition,"[15]; single agent, at 5 µM",34.7%
same,inhibition,[1]; at 0.5 µM,4.28% (inactive)
same,inhibition,"[1]; cisplatin combo, at 5 µM",22.7%
same,inhibition,[1]; [16],-33.2%
same,inhibition,[1]; [17],-3.81%
same,inhibition,"[1]; single agent, at 5 µM",47.3%
same,inhibition,[2]; at 0.5 µM,79.7% (inactive)
same,inhibition,[2]; [18],73.9%
same,inhibition,[2]; [19],82.3%
same,inhibition,"[2]; single agent, at 0.05 µM",19%
same,inhibition,"[2]; single agent, at 5 µM",92.3%
